Test results published in PubChem BioAssay AID1479146 (National Center for Advancing Translational Sciences (NCATS), 2020).
Records with an inconclusive call do not appear. Where a call stands in place of a potency, no number is given. The source made the active and inactive calls. Calls come from the whole dose curve.

Assay: Confirmatory qHTS for Huh7 cytotoxicity: counterscreen for inhibitors of MERS-S pseudo-typed particle cell entry
Conditions: viability; series mostly up to 57.1 µM

SMILES	Potency	activity change, negative = cytotoxicity
C[n+]1c2cc(N)ccc2cc2ccc(N)cc21 (tested in a mixture with another compound)	3.83 µM (active)	–
C/C=C(/C)C(=O)O[C@H]1C(C)=CC23C(=O)C(C=C(CO)[C@@H](O)[C@]12O)[C@H]1[C@@H](C[C@H]3C)C1(C)C (some centres not stated)	inactive	–
Cc1cn([C@H]2C[C@H](N=[N+]=[N-])[C@@H](CO)O2)c(=O)[nH]c1=O	inactive	–
COc1cc([C@@H]2c3cc4c(cc3C(O[C@@H]3O[C@@H]5CO[C@@H](c6cccs6)OC5[C@H](O)[C@H]3O)C3COC(=O)[C@@H]32)OCO4)cc(OC)c1O (some centres not stated)	5.41 µM (active)	–
O=C(Nc1ccc([N+](=O)[O-])cc1Cl)c1cc(Cl)ccc1O	3.83 µM (active)	–
Cc1cc(C(C#N)c2ccc(Cl)cc2)c(Cl)cc1NC(=O)c1cc(I)cc(I)c1O (configuration not stated)	inactive	–
N/C(=N\N=C\c1ccc(Cl)cc1)N/N=C/c1ccc(Cl)cc1	inactive	–
CCCCCCOC(=O)NC(=N)c1ccc(NCc2nc3cc(C(=O)N(CCC(=O)OCC)c4ccccn4)ccc3n2C)cc1	inactive	–
COc1cc(N)c(Cl)cc1C(=O)NC1CCN(CCCOc2ccc(F)cc2)CC1OC (configuration not stated)	inactive	–
Cc1c(N)nc(C(CC(N)=O)NCC(N)C(N)=O)nc1C(=O)NC(C(=O)NC(C)C(O)C(C)C(=O)NC(C(=O)NCCc1nc(-c2nc(C(=O)NCCCN[C@@H](C)c3ccccc3)cs2)cs1)C(C)O)C(O[C@@H]1O[C@@H](CO)[C@@H](O)[C@H](O)[C@@H]1O[C@H]1O[C@H](CO)[C@@H](O)[C@H](OC(N)=O)[C@@H]1O)c1cnc[nH]1 (some centres not stated)	inactive	–
CC(C)(C)NC(=O)[C@H]1CC[C@H]2[C@@H]3CC[C@H]4NC(=O)C=C[C@]4(C)[C@H]3CC[C@]12C	inactive	–
C=C1c2c(Cl)ccc(O)c2C(O)=C2C(=O)[C@@]3(O)C(O)=C(C(N)=O)C(=O)[C@@H](N(C)C)[C@@H]3[C@@H](O)[C@H]12	inactive	–
CN1CCC(=C2c3ccccc3CCc3sccc32)CC1	inactive	–
CCCCCCCCCCCCOCCOCCOCCOCCOCCOCCOCCOCCOCCO	inactive	–
COc1c(OCCCN2CCOCC2)ccc2c3n(c(=NC(=O)c4cnc(N)nc4)nc12)CCN3	–	-10.8% [at 11.2 µM] (inactive)
CCN(CC)CCNC(=O)c1c(C)[nH]c(/C=C2\C(=O)Nc3ccc(F)cc32)c1C	27.1 µM (active)	–
COc1cc2nccc(Oc3ccc(NC(=O)NC4CC4)c(Cl)c3)c2cc1C(N)=O	inactive	–
CN(C)[C@@H](CCOc1cccc2ccccc12)c1ccccc1	inactive	–
c1ccc2c(c1)Sc1ccccc1N2CC1CN2CCC1CC2 (configuration not stated)	30.4 µM (active)	–
O=c1c(C2CC(c3ccc(-c4ccc(Br)cc4)cc3)Cc3ccccc32)c(O)sc2ccccc12 (configuration not stated)	inactive	–
CCCCN=C(N)N=C(N)N	inactive	–
CC[C@H](C)C(=O)O[C@H]1C[C@@H](C)C=C2C=C[C@H](C)[C@H](CC[C@@H]3C[C@@H](O)CC(=O)O3)[C@H]21	inactive	–
CN1CCC(=C2c3ccccc3C=Cc3ccccc32)CC1	inactive	–
CCCN1C[C@H](C)[C@@H](O)[C@](C)(O)[C@@H](CC)OC(=O)[C@H](C)[C@@H](O[C@H]2C[C@@](C)(OC)[C@@H](O)[C@H](C)O2)C(C)[C@@H](O[C@@H]2O[C@H](C)C[C@H](N(C)C)[C@H]2O)[C@](C)(O)C[C@H]1C (some centres not stated)	inactive	–
Cc1nnc2n1-c1sc(CCc3ccc(CC(C)C)cc3)cc1C(c1ccccc1Cl)=NC2C (configuration not stated)	inactive	–
Nc1ccn([C@@H]2O[C@H](CO)[C@@H](O)C2(F)F)c(=O)n1	inactive	–
O=C1c2c(O)ccc(O)c2C(=O)c2c(NCCNCCO)ccc(NCCNCCO)c21	17.1 µM (active)	–
